Results filed as inconclusive are left out. Where a call stands in place of a potency, no number is given. The source made the active and inactive calls. Unless noted, the call rests on the fitted dose curve.
Columns and labels:
[1] = Validation qHTS assay for inhibitors of Activation Induced Cytidine Deaminase (AID): UDG Counterscreen signal (AID 1347427; active means well fitted curve in the direction sought with a large enough effect; an effect the other way counts as inactive or inconclusive); settings: biochemical UDG counterscreen, fluorescence signal; series mostly up to 115 µM
Outline: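 Counterscreen read of UDG activity (2 U/mL, 4/3x) in the FRET deamination format with AID (1 uM, 4/3x), DJC20/DJC23 substrates (250 nM, 4x), 4 h at room temperature. NaOH stop, fluorescence at 560 ex/665 em.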

[2] = molecular target: Single-stranded DNA cytosine deaminase (Homo sapiens) (UniProt Q9GZX7); assay: Validation qHTS assay for inhibitors of Activation Induced Cytidine Deaminase (AID): AID signal (AID 1347429; active means well fitted curve in the direction sought with a large enough effect; an effect the other way counts as inactive or inconclusive); settings: Recombinant AID, FRET ssDNA deamination with UDG, fluorescence; series mostly up to 115 µM
Sequence of Single-stranded DNA cytosine deaminase (Homo sapiens) (Q9GZX7 whole entry, looked up): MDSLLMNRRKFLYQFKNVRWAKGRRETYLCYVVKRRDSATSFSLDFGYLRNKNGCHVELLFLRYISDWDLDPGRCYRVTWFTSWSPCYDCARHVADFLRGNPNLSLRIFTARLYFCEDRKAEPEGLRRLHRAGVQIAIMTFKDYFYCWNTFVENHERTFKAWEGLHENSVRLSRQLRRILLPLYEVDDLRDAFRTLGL
Outline: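 Fluorescence at 540 nm excitation and 590 nm emission reports ssDNA cytosine deamination by AID, with UDG in the same well. Compound-treated reactions ran 4 hr at room temperature with DJC20/DJC23 substrate, followed by 30 min NaOH treatment.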

[3] = Confirmatory qHTS for VERO E6 Cytotoxicity Assay: Counterscreen for SARS-CoV-2 CPE Assay (AID 1508605); settings: cell viability luminescence; series mostly up to 20 µM; further: nearly all actives have a fitted effect of over 60% in size
[4] = Primary qHTS for inhibitors of SARS-S pseudo-typed particle cell entry (AID 1479145); settings: SARS-S pseudotyped particle cell entry, luciferase reporter; series mostly up to 57.1 µM; further: nearly all actives have a fitted effect of over 45% in size
[5] = Primary qHTS for Huh7 cytotoxicity: counterscreen for inhibitors of MERS-S pseudotyped particle cell entry (AID 1479147); settings: cell viability read-out; series mostly up to 57.1 µM
[6] = Primary qHTS for inhibitors of MERS-S pseudo-typed particle cell entry (AID 1479149); settings: MERS-S pseudotyped particle entry, luciferase; series mostly up to 57.1 µM; further: nearly all actives have a fitted effect of over 60% in size
[7] = Primary qHTS for Vero E6 cytotoxicity: counterscreen for inhibitors of SARS-S pseudo-typed particle cell entry (AID 1479150); settings: cell viability; series mostly up to 57.1 µM

With `O=c1c2ccccc2[se]n1-c1ccccc1` the Potency [1] was “inactive”, the Potency [2] was “inactive” and the outcome [3] was “inactive”.
With `N[C@@H](Cn1ccc(=O)[nH]c1=O)C(=O)O` the Potency [1] was “inactive” and the Potency [2] was “inactive”.
For `COc1ccc2c(c1)c(CCN1CCOCC1)c(C)n2C(=O)c1cccc(Cl)c1Cl`, the Potency [1] was “inactive” and the Potency [2] was “inactive”.
With `O=C(O)c1cc[c]([Hg][Cl])cc1` the Potency [1] was “inactive” and the Potency [2] was “inactive”.
For `CN1[C@H]2CC[C@@H]1[C@@H](C(=O)O)[C@@H](OC(=O)c1ccccc1)C2`, the outcome [4] was “inactive”, the outcome [5] was “inactive [at 114 µM]” and the outcome [6] was “inactive [at 114 µM]”. For the same molecule, the Potency [7] was “inactive”.
In the case of `C=CCN1CCc2cccc3c2[C@H]1Cc1ccc(O)c(O)c1-3`, the Potency [1] is reported as “inactive” and the Potency [2] is reported as “inactive”.
With `C/C(=C\c1csc(C)n1)[C@@H]1C[C@@H]2O[C@]2(C)CCC[C@H](C)[C@H](O)[C@@H](C)C(=O)C(C)(C)[C@@H](O)CC(=O)O1` the outcome [4] was “inactive”, the outcome [5] was “inactive” and the outcome [6] was “inactive”. The Potency [7] was “inactive”.
With `CCCN(CCC)CCc1c[nH]c2ccc(C(N)=O)cc12` the Potency [1] was “inactive” and the Potency [2] was “inactive”.
For `NC(Cc1ccc(N(CCCl)CCCl)cc1)C(=O)O` (stereo not drawn), the Potency [1] was “inactive” and the Potency [2] was “inactive”.
In the case of `C/C(O)=C(\C#N)C(=O)Nc1cc(Br)ccc1Br`, the Potency [1] is reported as “inactive” and the Potency [2] is reported as “inactive”.
For `C=CCN(C1=NCCN1)c1c(Cl)cccc1Cl`, the Potency [1] was “inactive” and the Potency [2] was “inactive”.
With `CCC1(C)CC(=O)NC(=O)C1` the outcome [4] was “inactive [at 114 µM]”, the outcome [5] was “inactive [at 114 µM]” and the outcome [6] was “inactive”. The Potency [7] was “inactive”.
For `CC(C)CCC(=O)O[C@H]1CC[C@H]2[C@@H]3CCC4=CC(=O)CC[C@]4(C)[C@H]3CC[C@]12C`, the outcome [4] was “inactive”, the outcome [5] was “inactive” and the outcome [6] was “inactive”. The Potency [7] was “inactive”.
For `CCCCCCC(C)(C)c1ccc([C@@H]2C[C@H](O)CC[C@H]2CCCO)c(O)c1`, the Potency [1] was “inactive” and the Potency [2] was “inactive”.
In the case of `O=S(=O)(O)c1cc(O)ccc1O`, the outcome [4] is reported as “inactive”, the outcome [5] is reported as “inactive” and the outcome [6] is reported as “inactive”. The Potency [7] was “inactive”.
With `CC(=O)O[C@H]1CC[C@H]2[C@@H]3CCC4=CC(=O)CCC4=C3C=C[C@]12C` the outcome [4] was “inactive”, the outcome [5] was “inactive” and the outcome [6] was “inactive”. For the same molecule, the Potency [7] was “inactive”.
In the case of `CCCCNCC(O)c1ccc(O)cc1` (stereo not drawn), the outcome [4] is reported as “inactive”, the outcome [5] is reported as “inactive” and the outcome [6] is reported as “inactive”. For the same molecule, the Potency [7] was “inactive”.
In the case of `O=[N+]([O-])c1ccccc1`, the outcome [4] is reported as “inactive”, the outcome [5] is reported as “inactive” and the outcome [6] is reported as “inactive”. The Potency [7] was “inactive”.
